# Test results as given in the supplement of paper PMC12282887.
# ± gives the standard deviation of the averaged measurements.
# Columns and labels:
# Experiment in all cases: promoter activity interaction Z-score (Lux/OD deviation from empty-vector control); higher = stronger promoter induction by the compound
# [1] = test system: E. coli BW25113 acrABp lux reporter
# Outline: (§1)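 At 37°C, E. coli BW25113 reporter cultures in 40 µl LB Lennox in 384-well plates were read for OD600 and luminescence every 30 min for 12 h. Windows were 0–8 h for wild type and 1–9 h for deletion strains, and wells under 10% of the median growth value were removed. The score is the Z-transformed residual of growth-normalised luminescence against a control fit.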
# [2] = test system: E. coli BW25113 marRABp lux reporter
# Outline: as §1
# [3] = test system: E. coli BW25113 micFp lux reporter
# Outline: as §1
# [4] = test system: E. coli BW25113 ompFp lux reporter
# Outline: as §1
# [5] = test system: E. coli BW25113 robp lux reporter
# Outline: as §1
# [6] = test system: E. coli BW25113 soxSp lux reporter
# Outline: as §1
# [7] = test system: E. coli BW25113 tolCp lux reporter
# Outline: as §1
# [8] = 0.034 µg/ml, genetic background: wild type
# [9] = 0.034 µg/ml, genetic background: ΔmarA
# [10] = 0.034 µg/ml, genetic background: Δrob
# [11] = 0.034 µg/ml, genetic background: ΔsoxS
# [12] = 0.067 µg/ml, genetic background: wild type
# [13] = 0.067 µg/ml, genetic background: ΔmarA
# [14] = 0.067 µg/ml, genetic background: Δrob
# [15] = 0.067 µg/ml, genetic background: ΔsoxS
# [16] = 0.13 µg/ml, genetic background: wild type
# [17] = 0.13 µg/ml, genetic background: ΔmarA
# [18] = 0.13 µg/ml, genetic background: Δrob
# [19] = 0.13 µg/ml, genetic background: ΔsoxS
# [20] = 0.27 µg/ml, genetic background: wild type
# [21] = 0.27 µg/ml, genetic background: ΔmarA
# [22] = 0.27 µg/ml, genetic background: Δrob
# [23] = 0.27 µg/ml, genetic background: ΔsoxS
structure (smiles),measurement,setting,value
CCN1CCN(C(=O)N[C@@H](C(=O)N[C@@H]2C(=O)N3[C@@H]2SC(C)(C)[C@@H]3C(=O)O)c2ccccc2)C(=O)C1=O [Piperacillin],promoter activity interaction Z-score,[1]; [8],-0.232 ± 0.0098
same,promoter activity interaction Z-score,[1]; [9],-0.0362 ± 0.011
same,promoter activity interaction Z-score,[1]; [10],0.0917 ± 0.12
same,promoter activity interaction Z-score,[1]; [11],-0.171 ± 0.35
same,promoter activity interaction Z-score,[1]; [12],-0.00951 ± 0.16
same,promoter activity interaction Z-score,[1]; [13],-0.975 ± 0.12
same,promoter activity interaction Z-score,[1]; [14],-0.296 ± 0.13
same,promoter activity interaction Z-score,[1]; [15],0.0579 ± 0.55
same,promoter activity interaction Z-score,[1]; [16],-0.124 ± 0.2
same,promoter activity interaction Z-score,[1]; [17],0.866 ± 1.5
same,promoter activity interaction Z-score,[1]; [18],0.0632 ± 0.21
same,promoter activity interaction Z-score,[1]; [19],-0.295 ± 0.39
same,promoter activity interaction Z-score,[1]; [20],-0.155 ± 0.22
same,promoter activity interaction Z-score,[1]; [21],1.08 ± 0.93
same,promoter activity interaction Z-score,[1]; [22],0.045 ± 0.16
same,promoter activity interaction Z-score,[1]; [23],-0.703 ± 0.75
same,promoter activity interaction Z-score,[2]; [8],-0.259 ± 0.22
same,promoter activity interaction Z-score,[2]; [9],-0.115 ± 0.2
same,promoter activity interaction Z-score,[2]; [10],-0.137 ± 0.032
same,promoter activity interaction Z-score,[2]; [11],-0.285 ± 0.24
same,promoter activity interaction Z-score,[2]; [12],0.0282 ± 0.023
same,promoter activity interaction Z-score,[2]; [13],-0.147 ± 0.33
same,promoter activity interaction Z-score,[2]; [14],-0.102 ± 0.11
same,promoter activity interaction Z-score,[2]; [15],-0.225 ± 0.29
same,promoter activity interaction Z-score,[2]; [16],-0.0179 ± 0.059
same,promoter activity interaction Z-score,[2]; [17],-0.0535 ± 0.27
same,promoter activity interaction Z-score,[2]; [18],-0.134 ± 0.096
same,promoter activity interaction Z-score,[2]; [19],-0.159 ± 0.072
same,promoter activity interaction Z-score,[2]; [20],-0.12 ± 0.057
same,promoter activity interaction Z-score,[2]; [21],-0.117 ± 0.15
same,promoter activity interaction Z-score,[2]; [22],-0.0506 ± 0.1
same,promoter activity interaction Z-score,[2]; [23],-0.145 ± 0.44
same,promoter activity interaction Z-score,[3]; [8],0.00552 ± 0.088
same,promoter activity interaction Z-score,[3]; [9],-0.146 ± 0.15
same,promoter activity interaction Z-score,[3]; [10],-0.0761 ± 0.045
same,promoter activity interaction Z-score,[3]; [11],-0.264 ± 0.15
same,promoter activity interaction Z-score,[3]; [12],0.13 ± 0.05
same,promoter activity interaction Z-score,[3]; [13],0.0167 ± 0.14
same,promoter activity interaction Z-score,[3]; [14],-0.0679 ± 0.059
same,promoter activity interaction Z-score,[3]; [15],-0.148 ± 0.27
same,promoter activity interaction Z-score,[3]; [16],-0.112 ± 0.27
same,promoter activity interaction Z-score,[3]; [17],-0.0842 ± 0.077
same,promoter activity interaction Z-score,[3]; [18],-0.0193 ± 0.093
same,promoter activity interaction Z-score,[3]; [19],-0.266 ± 0.18
same,promoter activity interaction Z-score,[3]; [20],-0.272 ± 0.16
same,promoter activity interaction Z-score,[3]; [21],-0.139 ± 0.059
same,promoter activity interaction Z-score,[3]; [22],-0.0211 ± 0.15
same,promoter activity interaction Z-score,[3]; [23],-0.639 ± 0.054
same,promoter activity interaction Z-score,[4]; [8],-0.0853 ± 0.096
same,promoter activity interaction Z-score,[4]; [9],0.15 ± 0.27
same,promoter activity interaction Z-score,[4]; [10],-0.247 ± 0.24
same,promoter activity interaction Z-score,[4]; [11],-0.152 ± 0.042
same,promoter activity interaction Z-score,[4]; [12],0.324 ± 0.3
same,promoter activity interaction Z-score,[4]; [13],-0.184 ± 0.32
same,promoter activity interaction Z-score,[4]; [14],0.0351 ± 0.21
same,promoter activity interaction Z-score,[4]; [15],0.0638 ± 0.27
same,promoter activity interaction Z-score,[4]; [16],0.0298 ± 0.29
same,promoter activity interaction Z-score,[4]; [17],0.086 ± 0.054
same,promoter activity interaction Z-score,[4]; [18],-0.035 ± 0.23
same,promoter activity interaction Z-score,[4]; [19],-0.0829 ± 0.38
same,promoter activity interaction Z-score,[4]; [20],0.489 ± 0.45
same,promoter activity interaction Z-score,[4]; [21],0.879 ± 0.27
same,promoter activity interaction Z-score,[4]; [22],1.38 ± 0.61
same,promoter activity interaction Z-score,[4]; [23],0.0824 ± 1.4
same,promoter activity interaction Z-score,[5]; [8],0.0506 ± 0.23
same,promoter activity interaction Z-score,[5]; [9],-0.0397 ± 0.005
same,promoter activity interaction Z-score,[5]; [10],0.283 ± 0.84
same,promoter activity interaction Z-score,[5]; [11],-0.0239 ± 0.021
same,promoter activity interaction Z-score,[5]; [12],0.564 ± 0.3
same,promoter activity interaction Z-score,[5]; [13],0.263 ± 0.19
same,promoter activity interaction Z-score,[5]; [14],0.443 ± 0.078
same,promoter activity interaction Z-score,[5]; [15],0.154 ± 0.23
same,promoter activity interaction Z-score,[5]; [16],0.0585 ± 0.068
same,promoter activity interaction Z-score,[5]; [17],0.404 ± 0.017
same,promoter activity interaction Z-score,[5]; [18],0.606 ± 0.011
same,promoter activity interaction Z-score,[5]; [19],0.00285 ± 0.0042
same,promoter activity interaction Z-score,[5]; [20],0.179 ± 0.51
same,promoter activity interaction Z-score,[5]; [21],0.636 ± 0.1
same,promoter activity interaction Z-score,[5]; [22],0.356 ± 0.1
same,promoter activity interaction Z-score,[5]; [23],-0.904 ± 1.2
same,promoter activity interaction Z-score,[6]; [8],-0.0446 ± 0.039
same,promoter activity interaction Z-score,[6]; [9],-0.141 ± 0.061
same,promoter activity interaction Z-score,[6]; [10],0.0401 ± 0.031
same,promoter activity interaction Z-score,[6]; [11],-0.0874 ± 0.14
same,promoter activity interaction Z-score,[6]; [12],0.017 ± 0.053
same,promoter activity interaction Z-score,[6]; [13],-0.00164 ± 0.038
same,promoter activity interaction Z-score,[6]; [14],0.126 ± 0.088
same,promoter activity interaction Z-score,[6]; [15],0.0907 ± 0.13
same,promoter activity interaction Z-score,[6]; [16],-0.0137 ± 0.014
same,promoter activity interaction Z-score,[6]; [17],-0.056 ± 0.022
same,promoter activity interaction Z-score,[6]; [18],-0.105 ± 0.013
same,promoter activity interaction Z-score,[6]; [19],-0.0509 ± 0.17
same,promoter activity interaction Z-score,[6]; [20],-0.122 ± 0.084
same,promoter activity interaction Z-score,[6]; [21],-0.184 ± 0.011
same,promoter activity interaction Z-score,[6]; [22],-0.0489 ± 0.12
same,promoter activity interaction Z-score,[6]; [23],-0.233 ± 0.7
same,promoter activity interaction Z-score,[7]; [8],0.0285 ± 0.87
same,promoter activity interaction Z-score,[7]; [9],-0.171 ± 0.024
same,promoter activity interaction Z-score,[7]; [10],-0.382 ± 0.53
same,promoter activity interaction Z-score,[7]; [11],0.0095 ± 1.5
same,promoter activity interaction Z-score,[7]; [12],0.334 ± 0.13
same,promoter activity interaction Z-score,[7]; [13],0.917 ± 0.67
same,promoter activity interaction Z-score,[7]; [14],0.279 ± 0.2
same,promoter activity interaction Z-score,[7]; [15],-0.332 ± 0.83
same,promoter activity interaction Z-score,[7]; [16],-0.441 ± 0.82
same,promoter activity interaction Z-score,[7]; [17],-0.635 ± 0.38
same,promoter activity interaction Z-score,[7]; [18],0.0967 ± 0.77
same,promoter activity interaction Z-score,[7]; [19],-0.574 ± 0.84
same,promoter activity interaction Z-score,[7]; [20],-0.552 ± 0.3
same,promoter activity interaction Z-score,[7]; [21],0.498 ± 0.032
same,promoter activity interaction Z-score,[7]; [22],0.489 ± 0.43
same,promoter activity interaction Z-score,[7]; [23],-0.895 ± 0.62
